Screening results (PubChem)
Shown are actives, neighbours in structure and some others; about 5.2% of the full set was active somewhere.
GRIN3A LBD mod: modulates the human NR3A ligand-binding domain | NR3A LBD differential scanning fluorimetry, Tm shift; 0% = protein alone, 100% = glycine-bound protein | Tm shift relative to glycine control, % at 25 µM | hit rate 2.5% among 340,000 | AID 1259313;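 active = melting temperature shift of at least 10% of the positive control shift, at one fixed dose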
SMARCA2 activ: SMARCA2 function activation, primary screen; MG213 cells, MMTV-luciferase reporter, dexamethasone, overnight; activation, % at 9.1 µM; hit rate 1% among 370,000; AID 652017; in the data active = activation above about 7.8%
NadD block: NadD (S. aureus) enzyme inhibition. hit rate 0.78% among 360,000. AID 602399. inhibition, % at 20 µM. purified NadD enzyme, colorimetric absorbance read-out; in the data active = inhibition above about 26%
Vif imaging: blocks HIV Vif function. AID 602346. hit rate 0.35% among 340,000. HEK293T cells, Vif self-association by quenched fluorescence, imaging, 24 h. inhibition, % at 7.49 µM; in the data active = inhibition above about 50%, passing the limit was not always enough; inconclusive = no clear call, values can overlap the other calls; inactive = below about 31%
esBAF inh: blocks esBAF chromatin remodeling in mouse ES cells; Bmi1-luciferase knock-in reporter, 24 h; 100% = twice the neutral-well signal; reporter increase, % at 12.5 µM; hit rate 2% among 350,000; AID 602393; in the data active = activation above about 40%; inconclusive = no clear call, values can overlap the other calls;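 also: a rise in the Bmi1 reporter signal indicates esBAF inhibition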
SKN-1 block: C. elegans SKN-1 inhibition | C. elegans VP596 Pgst-4::GFP/RFP ratio, acrylamide-induced, 24 h | inhibition, % at 21.8 µM | hit rate 0.49% among 360,000;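 active = interference check ratio from 0.5 to 1.5 plus GFP to RFP signal ratio inhibition reaching or exceeding a fixed threshold, cut at about 30% in these data, passing the limit was not always enough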
A number is an active result; – = inactive; ? = inconclusive; · = no result given.

SMILES | GRIN3A LBD mod | SMARCA2 activ | NadD block | Vif imaging | esBAF inh | SKN-1 block
O=C(Cc1cccs1)Nc1cccc(-c2nc3ccccc3o2)c1 | – | – | – | – | – | –
CC(=O)Nc1ccc2c(c1)C(=O)N(C)[C@@H]1CC[C@@H](CC(=O)NCCCN3CCOCC3)O[C@@H]1CO2 | · | · | · | · | – | ·
CSc1nc2ccc3nc(NC(=O)c4cccs4)sc3c2s1 | 28 | – | – | – | – | –
CC(C)(C)C(=O)N1CCc2cc(-c3csc(N)n3)ccc21 | – | – | – | – | – | –
COc1cc(S(=O)(=O)NCc2ccncc2)c(OC)cc1C | – | – | – | 51 | – | –
CC(C)NC(=O)N(C)C[C@@H]1Oc2ncc(C#CC3CCCCC3)cc2C(=O)N([C@@H](C)CO)C[C@H]1C | · | · | · | · | – | ·
COc1cc2c(cc1OC)/C(=C/C(=O)c1cccc([N+](=O)[O-])c1)NCC2 | – | – | – | – | – | –
S=C(Nc1ccccn1)c1ccccn1 | – | 7.8 | – | – | – | 39
COc1cc(C(=O)Nc2ccc3nc(N4CCN(C)CC4)cc(C)c3c2)cc(OC)c1OC | – | – | – | – | – | –
COc1ccccc1CN1C[C@H](C)[C@H](OC)CN(C)C(=O)c2ccc(NC(C)=O)cc2OC[C@H]1C | · | · | · | · | – | ·
O=C(CN1CCOCC1)Nc1cc(C(F)(F)F)ccc1Cl | – | – | – | – | – | –
OC[C@H]1O[C@@H](c2nc3ccc(-c4nc(-c5ccc(Br)cc5)no4)cc3[nH]2)C[C@@H]1O | · | – | – | – | 55 | –
O=C(C[C@H]1CC[C@@H]2[C@H](COC[C@@H](O)CN2C(=O)Nc2cccc(Cl)c2)O1)NCCCN1CCOCC1 | · | · | · | · | – | ·
Cc1noc(NS(=O)(=O)c2ccc(NC(=O)c3cc(F)c(F)c(F)c3F)cc2)c1C | 92 | – | – | – | · | –
c1ccc(Cc2cc(-c3ccccc3)on2)cc1 | – | – | – | – | 66 | –
COc1ccccc1CNC(=O)C[C@H]1C[C@@H]2c3cc(NC(=O)C4CCOCC4)ccc3O[C@@H]2[C@H](CO)O1 | · | · | · | · | – | ·
O=C(C[C@H]1CC[C@@H](NC(=O)CN2CCOCC2)[C@@H](CO)O1)NC1CCCCC1 | · | · | · | · | – | ·
CCOc1cc(/C=N/Nc2ccc(S(=O)(=O)Nc3ccccc3C(=O)O)cc2[N+](=O)[O-])cc(Cl)c1O | · | – | – | – | – | –
Cc1cc(C(=O)NC2CCCCCCC2)ccc1[N+](=O)[O-] | – | – | – | – | 66 | –
O=C1C(=NO)CCCc2ccccc21 | – | – | – | – | – | –
Cc1ncc(CO)c(/C=N/NC(=O)c2ccc(O)cc2)c1O | – | – | – | – | · | –
CCOC(=O)c1cc(C(=O)Nc2ccc(C)c(F)c2)nn1C | – | – | – | – | 42 | –
O=c1c2ccccc2oc2c1ccc1ccccc12 | 18 | · | – | – | 72 | –
O=C(COC(=O)c1cccc(S(=O)(=O)NCc2ccccc2)c1)NC1CC1 | – | – | – | – | – | –
O=C(Nc1cccnc1)c1ccc(Cl)c(Cl)c1 | – | – | – | – | – | –
SMILES | GRIN3A LBD mod | SMARCA2 activ | NadD block | Vif imaging | esBAF inh | SKN-1 block
Cc1cccc(C(=O)O/N=C(\N)c2cccc([N+](=O)[O-])c2)c1 | – | · | – | – | · | –
COC(=O)c1ccc(-c2ccc(/C=N/NC(=O)CC3(C)OCCCO3)o2)cc1 | – | 7.8 | – | – | ? | –
CCOc1ccc(C(c2c(C)[nH][nH]c2=O)c2c(C)[nH][nH]c2=O)cc1OC | – | – | – | – | – | –
COc1ccc(N2CCN(S(=O)(=O)CCNC(=O)C3CC3)CC2)cc1 | 13 | – | – | – | · | –
O=C(N/N=C/c1ccc([N+](=O)[O-])o1)c1ccccc1-n1cccc1 | – | – | – | – | – | –
C=CCn1c(N/N=C/c2ccc(O)cc2)nc2ccccc2c1=O | 12 | – | – | – | – | –
FC(F)Oc1ccc(NC(=S)NCc2ccccc2)cc1Cl | – | – | – | – | – | –
